Data as given in the supplement of paper PMC12339681.
Counter-ions that a name gives are not always drawn.

Test system: PBMC-derived induced microglia-like cells (piMGLC)
Experiment: synaptosome phagocytic index relative to DMSO control (fraction of DMSO); higher = more phagocytosis
Settings: concentration: 10 uM (2 uM for compounds listed in Table S2); pretreatment time: 24 h; assay time: 3 h
Method: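 PBMC-derived induced microglia-like cells (piMGLCs) in 96-well plates were pretreated for 24 h with CNS-penetrant library compounds (MedChemExpress HY-L028), mostly at 10 uM; Table S2 lists 9 compounds at 2 uM. pHrodo-Red-labelled human iPSC-neuron synaptosomes (3 ug/well) were then added for 3 h, and cells were fixed and imaged by confocal microscopy. Phagocytic index (synaptosome area / cell count, CellProfiler) is a mean over 3 replicate wells on different plates, normalized to the DMSO control. Compounds leaving <10% of DMSO cell count were marked toxic and given no value.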

Compound | synaptosome phagocytic index
CN(C)C(=O)c1cc2cnc(Nc3ccc(N4CCNCC4)cn3)nc2n1C1CCCC1 [Ribociclib_succinate] | 0.592
Cc1ccc(S(=O)(=O)/C=C/C#N)cc1 | 0.903
COc1ccc(NS(=O)(=O)c2ccc(N)cc2)nn1 [Sulfamethoxypyridazine] | 1.03
Clc1ccc2c(c1)C(N1CCNCC1)=Nc1ccccc1O2 [Amoxapine] | 0.463
Cn1cc(-c2ccncc2)c(-c2ccc(OCc3ccc4ccccc4n3)cc2)n1 [Mardepodect_(hydrochloride)] | 0.503
NNC(=O)c1ccncc1 [Isoniazid] | 1.01
CCCN[C@H]1CCc2nc(N)sc2C1 [Pramipexole_(dihydrochloride)] | 0.906
Fc1ccc(-c2c3cccc(C(F)(F)F)c3nn2Cc2ccc(F)cc2Cl)cc1 | 0.581
Cc1cc([C@@]23c4ccccc4C(=O)N2CCN3C(=O)c2ccc(F)c(F)c2)ccc1Cl | 0.335
COc1cc2/c(=N/c3ccc(Br)cc3F)nc[nH]c2cc1OCC1CCN(C)CC1 [Vandetanib] | 0.248
O=C1NC(=O)C(c2ccccc2)(c2ccccc2)N1 [Phenytoin] | 1.12
Nc1nc(=O)[nH]cc1F [Flucytosine] | 0.853
CN1C(C(=O)Nc2ccccn2)=C(O)c2ccccc2S1(=O)=O [Piroxicam] | 0.661
COc1ccc2[nH]cc(CCNC(C)=O)c2c1 [Melatonin] | 0.577
COc1ccc(Cl)cc1C(=O)NCCc1ccc(S(=O)(=O)NC(=O)NC2CCCCC2)cc1 [Glibenclamide] | 0.608
CS(=O)(=O)c1ccc(C(=O)Nc2ccc(Cl)c(-c3ccccn3)c2)c(Cl)c1 [Vismodegib] | 0.948
CCCc1nc(C)c2c(O)nc(-c3cc(S(=O)(=O)N4CCN(CC)CC4)ccc3OCC)nn12 [Vardenafil_(hydrochloride)] | 1.16
CN1CCN(C2=Nc3ccccc3Nc3ccccc32)CC1 [Deschloroclozapine] | 0.876
CC1COc2c(N3CCN(C)CC3)c(F)cc3c(=O)c(C(=O)O)cn1c23 (stereo not given) [Ofloxacin] | 1.05
CCN(CC)CC#CCOC(=O)C(O)(c1ccccc1)C1CCCCC1 (stereo not given) [Oxybutynin] | 0.889

Compound | synaptosome phagocytic index
NC(=O)OCC(COC(N)=O)c1ccccc1 [Felbamate] | 0.618
COc1ncc(F)cc1CNc1ccc(Cc2c[nH]c3ncc(C)cc23)c(F)n1 [PLX5622_(hemifumarate)] | 0.966
CC1(C)S[C@@H]2[C@H](NC(=O)[C@H](N)c3ccc(O)cc3)C(=O)N2[C@H]1C(=O)O [Amoxicillin_(sodium)] | 0.69
CCN(CC)C(=O)[C@@]1(c2ccccc2)C[C@H]1CN [Milnacipran_((1S-cis)_hydrochloride)] | 0.67
CCCCCCCCCC(=O)OCCN1CCN(CCCN2c3ccccc3Sc3ccc(C(F)(F)F)cc32)CC1 [Fluphenazine_decanoate] | 1.03
C[C@@H]1CN(C(=O)[C@@H]2CN(C(C)(C)C)C[C@H]2c2ccc(F)cc2F)C[C@H](C)[C@@]1(O)c1ccccc1 | 0.704
CN1CCN(c2cc(-c3ccncc3)c(-c3ccc4ccccc4c3)nn2)CC1 | 0.903
COc1cc2ncnc(Nc3ccc(F)c(Cl)c3)c2cc1OCCCN1CCOCC1 [Gefitinib] | 1.24
COc1cc2ncnc(Nc3ccc(F)c(Cl)c3)c2cc1NC(=O)/C=C/CN1CCCCC1 [Dacomitinib] | 1.26
CC(C)(C)C(=O)NCCCC(=O)O [Pivagabine] | 0.829
CC(C)(Sc1cc(C(C)(C)C)c(O)c(C(C)(C)C)c1)Sc1cc(C(C)(C)C)c(O)c(C(C)(C)C)c1 [Probucol] | 0.859
NC(=O)N1c2ccccc2CC(=O)c2ccccc21 [Oxcarbazepine] | 0.693
O=c1[nH]c2cc(Cl)ccc2c(O)c1-c1cccc(Oc2ccccc2)c1 | 1.18
CN(C)c1ncc(/C=C/c2nc3ccc(OCCF)cc3o2)s1 | 0.356
COc1cc2c(N3CCN(C(=O)Nc4ccc(OC(C)C)cc4)CC3)ncnc2cc1OCCCN1CCCCC1 [Tandutinib_(hydrochloride)] | 0.778
OCCOCCN1CCN(C(c2ccccc2)c2ccc(Cl)cc2)CC1 (stereo not given) [Hydroxyzine_(dihydrochloride)] | 0.957
CC(C)C[C@H](NC(=O)[C@H](CCCCN)NC(=O)[C@H](CO)NC(=O)[C@@H](N)CC(C)C)C(N)=O [LSKL,_Inhibitor_of_Thrombospondin_(TSP-1)_(TFA)] | 1.05
CC(C)[C@H](NC(=O)c1ccc2ccccc2n1)C(=O)N[C@@H](CC(=O)O)C(=O)COc1c(F)cccc1F | 1.14
CCc1c2c(nc3ccc(OC(=O)N4CCC(N5CCCCC5)CC4)cc13)-c1cc3c(c(=O)n1C2)COC(=O)[C@]3(O)CC [Irinotecan_(hydrochloride_trihydrate)] | 0.682
CN(C)CCc1c[nH]c2ccc(CS(=O)(=O)N3CCCC3)cc12 [Almotriptan_(malate)] | 0.882
